IDE cell activ: IDE (human) activation, cell-based; activation, % at 5.96 µM; HEK cells, FAbeta-B cleavage, fluorescence polarization; 0% vehicle, 100% cell-free pure enzyme wells; 340,000 tested, 0.073% active; P14735; AID 493087;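 active = activation above the mean of all tested compounds plus 3 SD, set per screening campaign, cut at about 17% in these data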
PKA-R2B act: activators of human PKA-R2B complex; 340,000 tested, 0.079% active; activation, % at 11.4 µM; PKA-R2B holoenzyme dissociation, Cy5-IP20 fluorescence polarization; R2B truncated from residue 108, S112A mutant; 0% DMSO only, 100% 113 µM cGMP;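 active = activation above a cutoff set at the mean over all compounds plus 3 SD, cut at about 18% in these data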;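 note: higher means more holoenzyme dissociation and a rise in polarization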
eLon inh: E. coli protease La inhibition. P0A9M0. purified E. coli Lon protease, fluorescence polarization. inhibition, % at 7.94 µM. 360,000 tested, 0.42% active. AID 602123; in the data active = inhibition above about 13%, passing the limit was not always enough
Target sequence (P0A9M0 whole entry, looked up): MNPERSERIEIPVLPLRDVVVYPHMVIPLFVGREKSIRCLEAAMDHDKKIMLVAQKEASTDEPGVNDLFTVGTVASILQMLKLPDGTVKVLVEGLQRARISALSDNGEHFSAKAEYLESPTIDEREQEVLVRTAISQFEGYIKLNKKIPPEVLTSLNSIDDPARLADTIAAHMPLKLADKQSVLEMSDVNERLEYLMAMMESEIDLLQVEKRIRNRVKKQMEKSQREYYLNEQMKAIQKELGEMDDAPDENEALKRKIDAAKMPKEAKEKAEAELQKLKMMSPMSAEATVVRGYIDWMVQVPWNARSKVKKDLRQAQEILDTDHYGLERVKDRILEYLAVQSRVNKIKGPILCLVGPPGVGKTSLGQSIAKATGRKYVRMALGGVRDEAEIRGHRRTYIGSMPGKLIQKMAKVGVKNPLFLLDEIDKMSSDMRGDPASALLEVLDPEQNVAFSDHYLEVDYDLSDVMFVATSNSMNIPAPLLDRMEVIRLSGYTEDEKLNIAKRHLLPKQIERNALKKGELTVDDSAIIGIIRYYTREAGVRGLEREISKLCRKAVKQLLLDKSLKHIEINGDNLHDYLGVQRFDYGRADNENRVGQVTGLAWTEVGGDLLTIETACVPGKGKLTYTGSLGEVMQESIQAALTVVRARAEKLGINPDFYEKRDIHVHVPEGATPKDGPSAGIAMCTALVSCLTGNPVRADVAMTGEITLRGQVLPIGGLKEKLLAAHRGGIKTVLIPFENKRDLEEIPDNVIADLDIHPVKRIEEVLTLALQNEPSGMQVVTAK
PKA-R1A act: PKA-R1A complex activation | P00514+P68181 | PKA-R1A dissociation, Cy5-IP20 fluorescence polarization; scaled: DMSO 0%, 113 µM cGMP 100% | activation, % at 11.4 µM | 340,000 tested, 0.083% active | AID 504707;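 active = percent activation above the mean of all tested compounds plus 3 SD, cut at about 19% in these data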;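 note: higher means more PKAc released from R1A so a rise in polarization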
Rin1 Abl inh: inhibitors of human Rin1-Abl protein interaction; P00519+Q13671; TR-FRET Rin1/Abl binding, biochemical; inhibition, % at 7.35 µM; 360,000 tested, 0.4% active; in the data active = inhibition above about 5%, passing the limit was not always enough
IDE inh: cellular human IDE inhibition; inhibition, % at 5.59 µM; P14735; HEK cells, FAbetaB cleavage, fluorescence polarization; 320,000 tested, 0.41% active;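 active = percent inhibition above the average of all tested compounds plus 3 SD, set per screening campaign, cut at about 16% in these data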;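 note: IDE supplied by intact live HEK cells; FP after avidin binding of uncleaved biotin substrate so inhibition keeps polarization high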
R1A FP artifact: fluorescence polarization artifact in PKA-R1A activator counter-screen; shares compounds with PKA-R1A act; Cy5-IP20 peptide alone, fluorescence polarization artifact counterscreen; activation, % at 11.4 µM; 280 tested, 7% active;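 active = mean activation over triplicate runs exceeds the adjusted cutoff derived for the parent primary screen, cut at about 19% in these data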;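 note: no PKA protein present so any polarization rise reflects compound interference; higher means stronger polarization artifact and likely false positive in parent screen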
PKA-R1A confirm: confirmation of PKA-R1A complex activators; shares compounds with PKA-R1A act; Cy5-IP20 fluorescence polarization, PKA-R1A holoenzyme dissociation; activation, % at 11.4 µM; 280 tested, 9% active; AID 504800;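 active = mean activation over replicate wells exceeds the adjusted hit threshold taken from the earlier primary screen, cut at about 20% in these data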
Of the large screens only hits and unclear results are named; the others gave an inactive call (follow-up assays come after a bar, where shown). Rows were chosen to be rich in hits. Some 1.3% of all compounds tested hit in one or more screens of this group.

N#Cc1ccc(-c2nc3ccc(Cl)cn3c2Cc2ccsc2)cc1	none (no result: IDE cell activ, PKA-R2B act, PKA-R1A act, IDE inh)
O=C(CNc1ccccc1)N/N=C/c1ccc([N+](=O)[O-])cc1	PKA-R1A act 22 | R1A FP artifact inactive | PKA-R1A confirm inactive
O=C(Cn1cnc2ccccc2c1=O)Nc1ccc(S(=O)(=O)N2CCOCC2)cc1	PKA-R1A act 19 | R1A FP artifact inactive | PKA-R1A confirm inactive
Cc1cc2oc(=O)cc(CN3CCCCC3)c2cc1C(C)C	none
Cc1ccc(CC(=O)NCCc2ccc(S(N)(=O)=O)cc2)cc1	PKA-R1A act 19 | R1A FP artifact inactive | PKA-R1A confirm inactive
CC(=O)c1ccc(N2CCC(C)CC2)c(F)c1	PKA-R1A act 20 | R1A FP artifact inactive | PKA-R1A confirm inactive
CC(NC(=O)NCCCn1ccnc1)(C(F)(F)F)C(F)(F)F	PKA-R1A act 21 | R1A FP artifact inactive | PKA-R1A confirm inactive
COc1ccc2nc(NC(=O)c3ccc(NC(=O)C4CCCO4)cc3)sc2c1 (stereo unspecified)	PKA-R1A act 20 | R1A FP artifact inactive | PKA-R1A confirm inactive
Cc1cc(C(=O)COC(=O)c2ccc(CO)cc2)c(C)n1CC1COc2ccccc2O1 (stereo unspecified)	PKA-R1A act 19 | R1A FP artifact inactive | PKA-R1A confirm inactive
Cc1c(Cl)c([N+](=O)[O-])nn1CCCC(=O)NC1CCCCC1	none
CCc1ccc(NC(=O)CC2C(=O)N(c3ccc(C)cc3)C(=O)N2CCc2ccncc2)cc1 (stereo unspecified)	none
CCCc1nc(SCC(=O)NC2CCCC2)c2ccccc2n1	none
CCOC(=O)C1CCCN(C(=O)c2cc(Cl)ccc2Cl)C1 (stereo unspecified)	none
CCCC1=C(C(=O)OCC)C(c2sccc2C)n2ncnc2N1 (stereo unspecified)	PKA-R1A act 19 | R1A FP artifact inactive | PKA-R1A confirm inactive
O=C(Cn1c2c(c(-c3ccccc3Cl)cc1=O)CCC2)NCC1CCCO1 (stereo unspecified)	none
CC(C)CCOc1ccc(C(=O)N2CCCC2C(=O)O)cc1 (stereo unspecified)	PKA-R1A act 20 | R1A FP artifact inactive | PKA-R1A confirm inactive
CCSc1ccc(/C(N)=N/OC(=O)c2cccs2)cn1	none
CCCCOc1ccc(C(=O)Nn2c(-c3cccs3)nc3ccccc3c2=O)cc1	PKA-R1A act 19 | R1A FP artifact inactive | PKA-R1A confirm inactive
NS(=O)(=O)c1ccc(CCNC(=O)c2ccc(S(=O)(=O)N3CCCCC3)cc2)cc1	none
Cc1occc1C(=O)NN1C(=O)C2C3CCC(O3)C2C1=O (stereo unspecified)	none
Cc1cc2ccccn2c1C(=O)c1ccc(Cl)c([N+](=O)[O-])c1	PKA-R1A act 20 | R1A FP artifact inactive | PKA-R1A confirm inactive
O=C(CN1C(=O)c2cccnc2C1=O)c1ccccc1	PKA-R1A act 20 | R1A FP artifact inactive | PKA-R1A confirm inactive
CC1=NN(c2ccccc2)C(c2ccco2)C1 (stereo unspecified)	PKA-R1A act 20 (no result: IDE inh) | R1A FP artifact inactive | PKA-R1A confirm inactive
O=C(O)CCn1ccnc1-c1ccccc1	none
COc1cccc(C(=O)N2CCN(C(=O)C3CCCO3)CC2)c1 (stereo unspecified)	PKA-R1A act 20 | R1A FP artifact inactive | PKA-R1A confirm inactive
COc1ccccc1C(=O)NC(=S)Nc1ccc(NC(=O)c2ccco2)cc1	none
COc1ccccc1NC(=O)N(C)C[C@H]1Oc2ncc(C#CCN(C)C)cc2C(=O)N([C@H](C)CO)C[C@H]1C	PKA-R1A act 21 (no result: IDE cell activ, IDE inh) | R1A FP artifact inactive | PKA-R1A confirm inactive
CS(=O)(=O)N1CCN=C1SCc1ccccc1	none
O=S(=O)(c1ccc(Br)s1)N1CCN(CCc2ccccc2)CC1	PKA-R1A act 19 | R1A FP artifact inactive | PKA-R1A confirm inactive
COCCN(CCOc1cc(C)cc(C)c1)Cc1ccc(Cl)cc1	PKA-R1A act 20 | R1A FP artifact inactive | PKA-R1A confirm inactive
COC(=O)c1c(C)cc(OC(C)=O)c(C)c1OC(C)=O	PKA-R1A act 20 | R1A FP artifact inactive | PKA-R1A confirm inactive
CCN(CC)S(=O)(=O)c1ccc(C)c(NC(=O)Cn2cnc3cc([N+](=O)[O-])ccc3c2=O)c1	none
CC(=O)NC(c1ccco1)c1cc(Cl)c2ccc(Cl)nc2c1O (stereo unspecified)	none
CC(=O)Nc1ccc(NS(=O)(=O)c2cn(C)c(=O)n(C)c2=O)cc1	PKA-R1A act 20 | R1A FP artifact inactive | PKA-R1A confirm inactive
CCOC(=O)c1sc(NC(=O)/C=C/c2cnn(C)c2C)c(C(=O)OCC)c1C	none (no result: IDE cell activ, PKA-R2B act, eLon inh, PKA-R1A act, Rin1 Abl inh)
COc1ccccc1NC(=O)CSc1nnc2ccc(-c3cccnc3)nn12	none
O=C(CSC(=S)N1CCCCC1)c1ccccc1	PKA-R1A act 20 | R1A FP artifact inactive | PKA-R1A confirm inactive
CCC(=O)Nc1sccc1C(=O)OC	none
CCC(O)(CC)C(=O)N(Nc1ccc(C)cc1)c1ccc(C)cc1	PKA-R1A act 21 | R1A FP artifact inactive | PKA-R1A confirm inactive
COc1ccc(/C=C/C(=O)N2CCN(c3ccccn3)CC2)c2ccccc12	none
CN(Cc1ccccc1)C(=O)C1CCN(S(=O)(=O)c2ccc(-n3cnnn3)cc2)CC1	PKA-R1A act 21 | R1A FP artifact inactive | PKA-R1A confirm inactive
CC(C)C(=O)Nc1c2c(nc3c1CCC3)CCCC2	PKA-R1A act 24 | R1A FP artifact inactive | PKA-R1A confirm inactive
Cc1cc(-c2ccccc2)nc(N/N=C/c2ccc(N(C)C)cc2)n1	none
COc1cccc(OC)c1CNC(=O)CCSCc1ccccc1F	none
CN1C=CC=C/C1=C1/N=C(c2ccccc2)OC1=O	none
O=C(Nc1ccc([N+](=O)[O-])cc1)N1CCN(C(=O)C2CCCO2)CC1 (stereo unspecified)	none
CC(C)[C@H](NS(=O)(=O)c1ccc2c(c1)OCCO2)C(=O)OCC(=O)Nc1ccccc1	PKA-R1A act 19 | R1A FP artifact inactive | PKA-R1A confirm inactive
NC(=O)c1sc2nc3c(c(-c4ccco4)c2c1N)CCCC3	none
Oc1ccc2ccccc2c1/C=N/n1cnnc1	PKA-R1A act 19 | R1A FP artifact inactive | PKA-R1A confirm inactive
O=C(Nc1nc2ccccc2s1)C1c2ccccc2Oc2ccccc21	none
COCCN(C(=O)CSc1nc2nc(C)cc(C)n2n1)c1c(N)n(Cc2ccccc2)c(=O)[nH]c1=O	PKA-R1A act 20 | R1A FP artifact inactive | PKA-R1A confirm inactive

Source: PubChem
